Shown are actives, neighbours in structure and some others; about 2.4% of the full set was active somewhere.
C diff growth: C. difficile growth inhibition | growth activity, negative = inhibition, % at 16 µg/mL (by protocol) | 86,000 compounds, 0.25% hits | Clostridium difficile clinical isolate growth, OD600, 24 h; stronger effect = lower value | AID 1259249;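 active = mean growth activity at or below -80% and every replicate also at or below -80%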
Pf Dd2 inh: P. falciparum Dd2 growth inhibition. SYBR Green, 72 h; stronger effect = lower value. activity change, % at 10 µM. 94,000 compounds, 2.3% hits; in the data active = activity change below about -80%
Each line names hits and unclear results; the compound was inactive in the other large screens; ! = not active in a repeat.

Cc1ccc(S(=O)(=O)N(C)C[C@@H]2OCCCC[C@@H](C)Oc3ccc(NC(=O)C4CCCCC4)cc3C(=O)N([C@H](C)CO)C[C@@H]2C)cc1	Pf Dd2 inh -89
C[C@@H]1CN([C@@H](C)CO)C(=O)c2cccc(NC(=O)C3CC3)c2O[C@@H]1CN(C)C(=O)Nc1ccc(C(F)(F)F)cc1	Pf Dd2 inh -88.7
CN(C)C(=O)c1ccc(-c2ccc3c(c2)[C@@H]2[C@@H](CCN2S(=O)(=O)c2cn(C)cn2)[C@H](CO)N3)cc1	none
C[C@H]1CN([C@@H](C)CO)C(=O)c2c(c3ccccc3n2C)-c2ccccc2CO[C@H]1CN(C)C(=O)Cc1ccccc1	none
O=C(c1cccnc1)N1CC2(C1)[C@@H](c1ccccc1)[C@@H](CO)N2C(=O)CC1CC1	Pf Dd2 inh -87
COc1ccccc1-c1cnc2c(c1)C(=O)N([C@@H](C)CO)C[C@@H](C)[C@H](CN(C)Cc1ccc(C(=O)O)cc1)O2	none
COc1ccc2c3c(n(C)c2c1)[C@@H](CO)N(C(=O)c1cnccn1)CC31CCN(C)CC1	none
C[C@@H]1CCCCO[C@@H](CN(C)C(=O)CCC(F)(F)F)[C@H](C)CN([C@@H](C)CO)C(=O)c2cc(NS(C)(=O)=O)ccc2O1	none
C[C@@H]1CCCCO[C@@H](CN(C)CC2CCCCC2)[C@H](C)CN([C@@H](C)CO)C(=O)c2cc(NC(=O)Nc3ccc(C(F)(F)F)cc3)ccc2O1	none
CCNC(=O)C[C@@H]1CC[C@H]2[C@H](COc3ccc(NC(=O)C4CCOCC4)cc3C(=O)N2C)O1	none
C[C@@H]1CN([C@@H](C)CO)C(=O)c2c(c3ccccc3n2C)-c2ccccc2CO[C@@H]1CN(C)C(=O)Nc1ccccc1	none (no result: C diff growth)
COc1ccc(NC(=O)Nc2ccc3c(c2)CC(=O)N([C@@H](C)CO)C[C@@H](C)[C@@H](CN(C)CC2CC2)O3)cc1	Pf Dd2 inh -83
COc1ccccc1-c1ccc2c(c1)O[C@@H](CN(C)Cc1ccc3c(c1)OCO3)[C@@H](C)CN([C@H](C)CO)S2(=O)=O	none
Cc1ccc(S(=O)(=O)N(C)C[C@H]2OCCCC[C@@H](C)Oc3ccc(NC(=O)C4CCCCC4)cc3C(=O)N([C@@H](C)CO)C[C@@H]2C)cc1	none
CC(C)NC(=O)N(C)C[C@H]1OCCCC[C@H](C)Oc2ccc(NC(=O)c3ccncc3)cc2C(=O)N([C@H](C)CO)C[C@@H]1C	none (no result: Pf Dd2 inh)
COCC#Cc1ccc2c(c1)O[C@@H](CN(C)CC1CCOCC1)[C@H](C)CN([C@@H](C)CO)S2(=O)=O	none
C[C@@H]1CN([C@@H](C)CO)S(=O)(=O)c2ccc(-c3cccc(C(=O)N(C)C)c3)cc2O[C@@H]1CN(C)Cc1ccc2c(c1)OCO2	none
CO[C@@H]1CN(C)C(=O)c2cc(NC(=O)c3ccc(F)cc3)ccc2OC[C@@H](C)N(C(C)=O)C[C@@H]1C	none
Cc1ccc(S(=O)(=O)N(C)C[C@@H]2OCCCC[C@H](C)Oc3ccc(NC(=O)C4CCCCC4)cc3C(=O)N([C@H](C)CO)C[C@H]2C)cc1	Pf Dd2 inh -86 (no result: C diff growth)
COc1ccc2c3c(n(C)c2c1)[C@H](CO)NCC31CCN(S(=O)(=O)c2cccc(F)c2)CC1	Pf Dd2 inh -86.1
CC(C)c1cn(CC[C@H]2CC[C@H](NS(=O)(=O)Cc3ccccc3)[C@@H](CO)O2)nn1	none (no result: C diff growth)
COc1ccc(CN(C)C[C@@H]2OCCCC[C@H](C)Oc3ccc(NC(=O)Nc4cccc5ccccc45)cc3C(=O)N([C@@H](C)CO)C[C@H]2C)cc1	none
C[C@H]1CN([C@@H](C)CO)C(=O)c2cc(N(C)C)ccc2O[C@H]1CN(C)S(C)(=O)=O	none
CO[C@H]1CN(C)C(=O)c2cc(NC(=O)c3ccccc3)ccc2OC[C@@H](C)N(C(C)=O)C[C@H]1C	none (no result: C diff growth)
CCS(=O)(=O)N1CC2(C1)[C@@H](c1ccccc1)[C@H](CO)N2Cc1ccc(F)cc1	Pf Dd2 inh -82.8
C[C@@H]1CN([C@H](C)CO)C(=O)c2cc(NS(=O)(=O)c3ccc(Cl)cc3)ccc2O[C@@H]1CN(C)S(=O)(=O)c1ccc(F)cc1	none
Cc1ccc(S(=O)(=O)N(C)C[C@@H]2OCCCC[C@@H](C)Oc3ccc(NC(=O)Nc4ccc(F)cc4)cc3C(=O)N([C@H](C)CO)C[C@H]2C)cc1	none (no result: C diff growth)
CO[C@@H](C(=O)N(C)C[C@@H]1OCc2ccccc2-c2c(n(C)c3ccccc23)C(=O)N([C@H](C)CO)C[C@@H]1C)c1ccccc1	none
C[C@@H]1CN([C@@H](C)CO)C(=O)c2cccc(NC(=O)CCCCCC(=O)Nc3ccccc3N)c2O[C@H]1CN(C)Cc1ccc(Cl)c(Cl)c1	Pf Dd2 inh -86.9
COc1ccc2c3c([nH]c2c1)[C@H](CO)N(CC1CC1)CC31CN(C(=O)c2ccc(F)cc2)C1	none
C[C@@H]1CN([C@H](C)CO)C(=O)c2cc(NC(=O)Nc3ccc(F)cc3)ccc2O[C@@H](C)CCCCO[C@H]1CN(C)S(=O)(=O)c1ccc(Cl)cc1	none
C[C@H](CO)N1C[C@H](C)[C@@H](CN(C)C(=O)CCN(C)C)OCc2ccccc2-c2c(n(C)c3ccccc23)C1=O	Pf Dd2 inh -85.0
CCCN(C)C[C@@H]1OCCCC[C@H](C)Oc2ccc(NC(=O)CCC(F)(F)F)cc2C(=O)N([C@@H](C)CO)C[C@@H]1C	none (no result: Pf Dd2 inh)
COCC(=O)N(C)C[C@@H]1Oc2cc(C#C[C@@H](C)O)ccc2S(=O)(=O)N([C@@H](C)CO)C[C@H]1C	none (no result: Pf Dd2 inh)
C[C@@H]1CCCCO[C@@H](CN(C)C(=O)Nc2cccc3ccccc23)[C@@H](C)CN([C@H](C)CO)C(=O)c2cc(NC(=O)Nc3ccc4c(c3)OCO4)ccc2O1	Pf Dd2 inh -87.4
C[C@@H]1CCCCO[C@@H](CN(C)S(=O)(=O)c2cccs2)[C@H](C)CN([C@@H](C)CO)C(=O)c2cc(NC(=O)NC3CCCCC3)ccc2O1	none
CCNC(=O)C[C@H]1CC[C@H]2[C@@H](COC[C@@H](O)CN2C(=O)Nc2ccc(C(F)(F)F)cc2)O1	C diff growth -102!
C[C@@H]1CCCCO[C@@H](CN(C)S(=O)(=O)c2cccs2)[C@@H](C)CN([C@H](C)CO)C(=O)c2cc(NC(=O)Cc3ccccc3)ccc2O1	none
C[C@H](CO)N1C[C@H](C)[C@H](CN(C)Cc2ccccc2)Oc2c(NC(=O)CCCCCC(=O)Nc3ccccc3N)cccc2C1=O	none
O=C(CC1CC1)N1CC(=O)N2[C@H](C1)[C@@H](c1ccc(C#Cc3ccccc3)cc1)[C@@H]2CO	none
C[C@@H]1CN([C@H](C)CO)C(=O)c2cccc(NC(=O)CCCCCC(=O)Nc3ccccc3N)c2O[C@H]1CN(C)Cc1ccc(Cl)c(Cl)c1	Pf Dd2 inh -86.1
C[C@@H]1CN([C@H](C)CO)C(=O)c2cccc(NC(=O)Nc3ccc(F)cc3)c2O[C@@H]1CN(C)Cc1ccc(C(=O)O)cc1	none
C[C@H](CO)N1C[C@H](C)[C@H](CN(C)C(=O)c2ccc3c(c2)OCO3)Oc2ncc(C#Cc3ccccc3F)cc2C1=O	none
Cc1ccccc1-c1ccc([C@H]2[C@@H](CO)N3CCCCN(C(=O)CN4CCOCC4)C[C@H]23)cc1	none
C[C@@H]1CN([C@H](C)CO)S(=O)(=O)c2ccc(-c3ccccc3)cc2O[C@H]1CN(C)Cc1cccc(F)c1	none
COc1ccc(S(=O)(=O)Nc2ccc3c(c2)C(=O)N([C@H](C)CO)C[C@H](C)[C@H](CN(C)S(=O)(=O)c2ccc(Cl)cc2)OCCCC[C@@H](C)O3)cc1	none
Cc1ccc(-c2ccc3c(c2)O[C@H](CN(C)Cc2ccncc2)[C@@H](C)CN([C@@H](C)CO)S3(=O)=O)cc1	none

Bioassay records as filed in PubChem BioAssay.
